# An excerpt weighted towards active compounds, which were near 3.5% of everything screened.
# MITF inh: inhibitors of human MITF; O75030; AlphaScreen MITF homodimerization, bead proximity signal; inhibition, % at 2.6 µM; 650,000 tested, 0.91% active; in the data active means inhibition above about 50%;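 further: 0% = vehicle wells with protein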
# GPR151 ag: activators of human GPR151; activation, % at 11.2 µM; Q8TDV0; 650,000 tested, 1% active; PathHunter beta-arrestin GPR151 cells, luminescence; in the data active means activation above about 4.9%;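 further: 0% = median of compound wells and 100% = cells with positive control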
# TEAD-YAP inh: TEAD-YAP interaction inhibition; 640,000 tested, 1.4% active; AID 1259422; HEK-TIYL cells, TEAD-Gal4/YAP UAS-luciferase luminescence; inhibition, % at 9.12 µM; in the data active means inhibition above about 32%;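 further: 0% = median of test compound wells and 100% = reference inhibitor wells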
# FBW7 act: human FBW7 E3 ligase activation, primary screen. AlphaScreen FBW7–phospho-cyclin E peptide binding, activator screen. normalized activity (activation), % at 26.1 µM. 650,000 tested, 0.13% active. AID 1259310; in the data active means normalized activity above about 1.9%;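 further: purified mutant Fbw7 with reduced substrate affinity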
# Target sequence (Q969H0 whole entry, looked up): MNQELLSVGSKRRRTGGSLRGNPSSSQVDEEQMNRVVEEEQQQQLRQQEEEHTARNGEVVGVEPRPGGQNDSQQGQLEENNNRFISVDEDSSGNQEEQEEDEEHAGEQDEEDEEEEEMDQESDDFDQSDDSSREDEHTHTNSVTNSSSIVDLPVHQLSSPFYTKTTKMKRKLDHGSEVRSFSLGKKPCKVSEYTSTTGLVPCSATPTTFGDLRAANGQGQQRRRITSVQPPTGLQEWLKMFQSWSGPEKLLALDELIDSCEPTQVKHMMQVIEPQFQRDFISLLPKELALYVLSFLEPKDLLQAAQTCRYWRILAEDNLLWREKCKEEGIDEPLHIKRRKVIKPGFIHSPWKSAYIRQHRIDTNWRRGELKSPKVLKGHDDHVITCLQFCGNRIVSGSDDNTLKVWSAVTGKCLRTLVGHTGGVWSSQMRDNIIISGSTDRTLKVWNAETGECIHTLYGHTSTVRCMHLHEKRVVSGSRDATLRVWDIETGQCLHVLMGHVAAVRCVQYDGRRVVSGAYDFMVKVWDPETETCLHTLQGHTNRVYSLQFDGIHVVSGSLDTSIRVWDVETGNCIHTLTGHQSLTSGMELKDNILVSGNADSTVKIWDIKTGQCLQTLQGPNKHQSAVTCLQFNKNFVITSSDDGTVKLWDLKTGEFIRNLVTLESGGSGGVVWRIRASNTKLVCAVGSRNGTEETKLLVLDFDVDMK
# GPR151 conf act: human GPR151 activation, confirmation screen; 6,700 tested, under 10 active; AID 1508609; activation, % at 11.2 µM; shares compounds with GPR151 ag; GPR151 PathHunter beta-arrestin cells, luminescence, 90 min; % of EA-reagent control over plate median;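 active means mean percent activation across replicates above the confirmation screen cutoff of 4.91%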
# GPR119 ag: GPR119 activation, counter-screen for GPR151 activators | shares compounds with GPR151 ag | activation, % at 11.2 µM | 6,700 tested, 0.3% active | GPR119 PathHunter beta-arrestin cells, luminescence, 90 min; 0 = compound-well median, 100 = enzyme-acceptor control;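 active means mean percent activation in the counterscreen above 29.09%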;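 further: counterscreen on off-target GPR119 to flag nonselective hits from the GPR151 activator screen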
# The depositor's hits bear a star; x = no result given.
SMILES,MITF inh,GPR151 ag,TEAD-YAP inh,FBW7 act,GPR151 conf act,GPR119 ag
O=C1CN(c2ccc(S(=O)(=O)N3CCC(Cc4ccccc4)CC3)cn2)CCN1,-1,7.3*,-4,0,1,7
COc1cc(Br)cc(/C=N/NC(=O)c2ccc(F)cc2)c1O,18,0,1,0,x,x
NC(=O)c1cc2cc(Cl)ccc2oc1=Nc1ccccc1,6,5.8*,7,0,0,-3
O=C(Nc1ccc(Br)cc1)c1cccc(N2C(=O)C3CCCCC3C2=O)c1 (configuration not stated),2,7.5*,-8,0,0,4
CCc1cc(-c2n[nH]c(C)c2-c2nc(C)cs2)c(O)cc1OC,4,8.0*,10,0,0,7
Cc1ccc2[nH]c3nc4ccccc4nc3c2c1,-12,-5,-13,0,x,x
CCc1nnc(NC(=O)CCCOc2ccccc2C)s1,-3,12*,4,0,1,-2
C=CCn1c(SC(C)C(=O)NC(N)=O)nnc1-c1ccc(C(C)(C)C)cc1 (configuration not stated),-7,8.2*,2,0,0,-3
Cc1ccccc1NC(=O)COc1ccccc1C=O,2,0,-13,0,x,x
O=C(CSc1nc2c(sc(=S)n2CC2CCCO2)c(=O)n1-c1ccc(F)cc1)NCc1ccco1 (configuration not stated),2,-1,-5,0,x,x
COc1cccc(OC)c1C(=O)n1nc(C)cc1C,16,0,9,0,x,x
Cc1cccc(NC(=O)Cn2nnc(-c3ccccc3N)n2)c1C,6,0,-2,0,x,x
CCN1/C(=C/C(=C(C#N)C#N)C(F)(F)F)C=Cc2ccccc21,8,0,2,0,x,x
CCCN(CCC)C1=CC(=O)C(C)=C(C)C1=O,39,0,0,0,x,x
Cc1ncc2c(c1CNC(=O)Cc1cccs1)CCN(C(=O)CCC1CCCC1)C2,9,0,-8,0,x,x
CCn1nc(C(=O)N(CCCN(C)C)c2nc3c(C)ccc(Cl)c3s2)cc1C,5,3,-7,0,x,x
Cn1c(SCCC(=O)O)nnc1-c1cccc([N+](=O)[O-])c1,8,1,7,0,x,x
CCN1C(=O)/C(=C2\C=Cc3ccccc3N2CC)SC1=S,7,1,-7,-1,x,x
CCNc1nc(NCCCN2CCCC2=O)c2ncn(C(C)C)c2n1,4,5.4*,8,0,0,-8
O=C(NCCC1=CCCCC1)c1cc(S(=O)(=O)NCCc2ccccc2)ccc1F,-8,9.7*,9,0,0,8
c1ccc2c(c1)sc1nnc(SCc3cn4cccnc4n3)n12,5,5.0*,-9,0,-1,-12
COc1ccc(OCC(=O)Nc2ccc3nn(-c4ccc(OC)cc4)nc3c2)cc1,7,-2,-26,0,x,x
O=[N+]([O-])c1ccc(C2N(c3ccccc3)CCN2c2ccccc2)s1,11,4.9*,7,0,-1,-2
O=C(NCCC1=CCCCC1)c1cccnc1SCc1ccccc1F,2,5.4*,-6,0,0,-4
O=C1OC(c2ccc(-c3ccccc3)cc2)=N/C1=C\c1cccnc1,2,14*,4,0,-1,-5
SMILES,MITF inh,GPR151 ag,TEAD-YAP inh,FBW7 act,GPR151 conf act,GPR119 ag
COc1ccc(C2Oc3ccc(Cl)cc3C3CC(c4ccc(F)cc4)=NN32)cc1 (configuration not stated),-14,-2,-38,0,x,x
O=C1C(N2CCCCC2)=C/C(=N/S(=O)(=O)c2ccccc2)c2ccccc21,13,-2,-6,0,x,x
Cc1nnc(SCc2cc(=O)n3[nH]cnc3n2)s1,14,5.7*,11,0,-1,-5
CCOc1ccc(Br)cc1/C=N\NC(=O)c1cc(C)[nH]n1,20,7.1*,-1,0,0,14
NC(=O)c1cc(F)ccc1Nc1ccnc(Nc2ccc(N3CCOCC3)cc2)c1,17,4,18,0,x,x
COc1ccccc1/C=C/CN1CCN(Cc2cccs2)C(CCO)C1 (configuration not stated),8,6.9*,3,0,-1,-10
Cc1ccc2c(c1)/C(=C\c1ccc(Br)cc1)c1cc3ccccc3nc1-2,-2,6.1*,5,0,-1,-8
CCN(CC)c1nc(Nc2cc(OC)c(OC)c(OC)c2)nc(Nc2cc(OC)c(OC)c(OC)c2)n1,5,2,11,0,x,x
Cc1nc(CN(C)Cc2ccc(C(=O)NCc3ccccc3Cl)c(=O)[nH]2)cs1,4,5.2*,-15,0,0,3
COC(=O)c1ccccc1C(=O)c1cccc2ccccc12,-3,10*,1,0,0,-4
Cc1ccc(CN2CCN(C/C(Cl)=C/c3ccccc3)CC2CCO)o1 (configuration not stated),8,5.4*,7,0,0,-1
Cc1cc(-c2cnc(C)nc2C2CCCN(S(C)(=O)=O)C2)on1 (configuration not stated),2,-1,-4,1,x,x
COC(=O)c1ccc(NC(=O)Cn2cnc3c(cnn3-c3cccc(C)c3C)c2=O)cc1,0,8.8*,9,0,1,9
O=C(O)Cc1csc(N2CCCC2=O)n1,1,5,-4,0,x,x
Cn1c(=O)c2ncn(CC(=O)N/N=C/c3cc(Cl)ccc3O)c2n(C)c1=O,42,2,8,-1,x,x
C=CCOC(=O)C1=C(C)NC(C)=C(C(=O)OCC=C)C1c1cn(-c2ccccc2)nc1-c1ccc(Br)cc1,-7,5.0*,-4,1,0,8
O=C(Cc1c(O)c2ccccc2[nH]c1=O)NCc1ccccn1,16,5.6*,4,0,0,6
O=C(CS(=O)(=O)c1ccccc1)NCc1ccc2c(c1)OCO2,8,5.1*,-3,0,1,14
CCCOc1ccc(NC(=O)CC2C(=O)N(c3ccc(Cl)cc3)C(=S)N2Cc2ccncc2)cc1 (configuration not stated),4,6.3*,1,0,2,-6
Cc1ccc(OCCn2c(SCCC(=O)O)nc3c(N)ncnc32)cc1,5,0,-2,0,x,x
O=C(NC1(C(F)(F)F)NC(=O)N(c2ccc(F)cc2)C1=O)c1ccncc1 (configuration not stated),-2,13*,5,0,1,7
Nc1nc(NCc2ccccc2)cc(-c2csc3ccccc23)n1,8,0,2,0,x,x
Cc1cc(C)cc(NC(=O)CCN2CCc3ccccc3C2)c1,-1,-1,-5,0,x,x
COc1ccc(/C=C2\SC(=O)N(CC(=O)Nc3ccc(F)cc3)C2=O)cc1O,-8,6.2*,1,0,1,10
O=C1N[C@H](Cc2ccccc2)C(=O)N2C[C@@H](NCc3cccc4ncccc34)C[C@@H]12,8,1,6,0,x,x
O=C(CSc1nnc(-c2ccco2)n1-c1ccccc1)Nc1nccs1,-20,-1,1,0,x,x
O=C1CC(C(=O)N2CCC3(CC2)CC3C(=O)NCCC2=CCCCC2)c2ccccc21 (configuration not stated),-4,5.5*,-5,0,0,6

# Source: PubChem BioAssay (The Scripps Research Institute Molecular Screening Center)
